The list is not random: actives were taken first. Their share in the collection is about 7.7%.
FMDV inh: blocks foot and mouth disease virus; AID 1159524; Potency, µM (doses to about 57.9 µM), inactives show at the top dose activity change, negative = inhibition, usual class: inhibitors; FMDV antiviral cell-based qHTS; 1.2% of 410,000 active; calls by dose curve; tested in HEK293T cells; further: read-out not given here; potency means the concentration at half of the fitted maximal effect; nearly all actives have a fitted effect of over 45% in size
RE007 growth inh: less growth of the S. pombe RE007 Vpr strain | S. pombe RE007 Vpr strain, BacTiter-Glo ATP luminescence, 24 h | Potency, µM (doses to about 92.2 µM), inactives show at the highest dose activity change, negative = less growth, hits mostly inhibitors | 0.21% of 360,000 active | AID 651644; active means well fitted falling curve with a large enough effect; inconclusive means small, poorly fitted or top-dose-only effect; inactive means no such curve, though single readings can be large or run the other way; further: potency means the concentration at half of the fitted maximal effect; nearly all actives have a fitted effect of over 50% in size
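Fission yeast RE007 carrying one integrated HIV-1 vpr copy, seeded at OD 0.01 in PMG+AL medium with 23 nL pinned compound. Grown 24 h at 30 degrees; viability read by BacTiter-Glo luminescence after 5 min.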
Tb PYK inh: T. brucei pyruvate kinase inhibition; Q57TT1; Potency, µM (highest dose often 76.8 µM), for the others: at the top dose activity, negative = inhibition, usual class: inhibitors; TbPYK enzyme, Kinase-Glo Plus ATP luminescence, 45 min; 0.12% of 410,000 active; AID 624173; further: potency means the concentration at half of the fitted maximal effect; nearly all actives have a fitted effect of over 50% in size
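Glycolytic pyruvate kinase of T. brucei was incubated with substrate, test compound and 130 uM ADP for 45 minutes at room temperature. Luminescent Kinase-Glo Plus signal was measured after 10 minutes.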
FBPA Giardia inh: inhibitors of Giardia lamblia fructose-1,6-bisphosphate aldolase | purified Giardia FBPA | Potency, µM (top dose mostly 59.6 µM), inactives show at the top dose activity, negative = inhibition, actives largely listed as inhibitors | 0.71% of 290,000 active | AID 2451; further: potency means the concentration at half of the fitted maximal effect; nearly all actives have a fitted effect of over 55% in size
Target sequence (A8B2U2 whole entry, looked up): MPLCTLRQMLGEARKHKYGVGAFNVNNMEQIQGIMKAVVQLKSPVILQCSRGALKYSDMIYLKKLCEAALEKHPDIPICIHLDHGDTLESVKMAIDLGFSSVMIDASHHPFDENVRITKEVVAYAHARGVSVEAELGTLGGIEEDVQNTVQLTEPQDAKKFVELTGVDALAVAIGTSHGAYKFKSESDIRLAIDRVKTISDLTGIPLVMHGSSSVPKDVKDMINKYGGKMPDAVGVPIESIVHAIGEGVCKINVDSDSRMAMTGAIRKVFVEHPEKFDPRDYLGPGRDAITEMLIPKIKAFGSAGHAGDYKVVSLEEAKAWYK
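40 nM FBPA preincubated 10 min at RT with compound (up to 57.5 uM final), then substrate plus GAPDH/TPI/NAD/arsenate coupling and diaphorase/resazurin added. Fluorescence read after 20 min at RT, 525/598 nm.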
HCMV antiviral: inhibitors of human cytomegalovirus; HFF cells, HCMV-luciferase reporter, 72 h; stronger effect = lower value; activity change, negative = inhibition, % at 57.5 µM; 4.5% of 410,000 active; in the data active means activity change below about -60%; inconclusive means no clear call, values can overlap the other calls; inactive means above about -39%
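Human foreskin fibroblasts infected with luciferase-reporter HCMV at MOI 1 PFU/cell, compounds at two doses. Luciferase measured 72 h post infection; normalized to buffer-only basal and Salinomycin (10uM) controls.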
Sm TGR block: inhibitors of Schistosoma mansoni thioredoxin glutathione reductase. Q962Y6. purified TGR, DTNB reduction, TNB absorbance 405 nm. Potency, µM (titrated, usually from 114 µM), for inactives: top-dose activity change, negative = inhibition, most hits filed as inhibitors. 3% of 360,000 active. AID 485364; further: potency means the concentration at half of the fitted maximal effect; nearly all actives have a fitted effect of over 60% in size
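First, TGR (20 nM dispensed) and NADPH were mixed with compound. Second, a 15 min room-temperature incubation followed. Third, further NADPH and then DTNB were added to start the reaction. Finally, TNB absorbance was monitored kinetically.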
The depositor's hits bear a star; ? = inconclusive; nt = not tested or not shown. Unless noted, the call rests on the fitted dose curve; in most records, active means well fitted curve in the direction sought with a large enough effect; inconclusive means small, poorly fitted or top-dose-only effect, or another doubt; inactive means no such curve, though single readings can be large; an effect the other way counts as inactive or inconclusive. On the % scale 0 is the no-effect control and ±100 the full control effect.

SMILES | FMDV inh | RE007 growth inh | Tb PYK inh | FBPA Giardia inh | HCMV antiviral | Sm TGR block
CNC(=O)c1c(O)c2cccc3c2n(c1=O)CCC3 | -10% | 0% | -14% | 5% | -98* | 0%
CCN1CCN(c2ccc(Nc3ccnc4ccccc34)cc2)CC1 | 0% | 2% | -5% | nt | ? | -1%
COc1cc(OC)c(N(C)C(=O)c2c(C)oc3ncn(CC(C)C)c(=O)c23)cc1Cl | -13% | nt | -20% | nt | 11 | 4%
CC(=O)Nc1ccc2nc(NC(=O)COc3ccccc3C)sc2c1 | 20% | 1% | -1% | 3% | -11 | -1%
COc1cccc(C2=NO[C@@H]3C(=O)N(Cc4ccccc4)C(=O)[C@H]23)c1OC | 3% | -9% | 2% | -7% | 45 | 50µM*
COc1ccccc1-n1ncc2c(=O)[nH]c(SCC(=O)Nc3cccc(F)c3)nc21 | -16% | nt | -3% | nt | -36 | 5%
CCNS(=O)(=O)c1ccc(CCC(=O)N2CCN(c3cccc(Cl)c3)CC2)cc1 | 28µM* | 4% | -1% | 12% | -23 | 1%
COc1ccccc1CNC(=O)C1CCN(S(=O)(=O)Cc2ccccc2)CC1 | -22% | nt | 3% | nt | -7 | 3%
COc1ccc(N(C)C(=O)CCS(=O)(=O)c2cccc3nonc23)c(OC)c1 | -3% | 1% | 4% | 1% | 14 | ?
COc1ccc(NS(=O)(=O)c2ccc(C(=O)N3CCCCCC3)cc2)cc1 | -22% | -20% | 19% | nt | -74* | nt
CC1(C(=O)O)C2CCC(O2)C1(C)C(=O)O (centres undefined) | nt | nt | nt | -5% | nt | nt
CC(=O)OCC1OC(n2ccc(=O)[nH]c2=O)C(O)C1O (centres undefined) | -14% | 20% | -9% | 0% | -12 | 12%
C/C=C(/CCC1NCCc2c1[nH]c1ccccc21)[Si](C)(C)C (centres undefined) | 28µM* | -3% | -4% | nt | 26 | nt
CCC(=O)N1CCc2cc(S(=O)(=O)NC(CC(C)C)C(=O)Nc3ccc(CC)cc3)ccc21 (centres undefined) | 9% | nt | -3% | nt | 16 | 3%
CC(C)CCNC(=O)c1ccc2nc(Cc3ccccc3)oc2c1 | -3% | nt | 3% | nt | -5 | 11%
CCN(CC)c1ccc2cc(-c3nc4ccccc4n3C)c(=O)oc2c1 | 41% | -13% | 6% | -18% | -79* | -10%
CNC(=O)Nc1cccc(-c2cc(-c3c(Cl)cccc3Cl)no2)c1 | -25% | 23% | -1% | 3% | -74* | 2%
O=[N+]([O-])c1ccc2c(c1)oc1ccccc12 | -13% | -14% | -15% | 2% | -93* | 11%
O=C1Nc2ccccc2N=C(c2ccccc2)C1Br (centres undefined) | 14% | 2% | -13% | ? | -24 | 40µM*
CCOC(=O)Cc1csc(NC(=O)c2ccc(C)c(S(=O)(=O)N3CCOCC3)c2)n1 | 32µM* | 23% | -12% | nt | 0 | -4%
Cc1csc(C(C)N(C)C(=O)c2cnn(-c3nccc(-c4cc(C)sc4C)n3)c2C)n1 (centres undefined) | 48% | nt | nt | nt | nt | nt
O=S(=O)(Nc1cccc2ncccc12)c1cccs1 | 20µM* | -3% | 4% | ? | nt | 3%
Cc1ccc(C(=O)CN2CCN(c3ccccn3)CC2)c(C)c1 | -2% | -8% | -3% | -7% | nt | 14µM*
O=C(NN=Cc1ccco1)C(=O)Nc1cccc(C(F)(F)F)c1 | nt | nt | nt | nt | -6 | nt
Cc1ccc(NC(=O)C2=C(c3ccccc3)S(=O)(=O)CCS2(=O)=O)cc1 | 25µM* | 2% | -12% | -1% | -99* | 0.32µM*
SMILES | FMDV inh | RE007 growth inh | Tb PYK inh | FBPA Giardia inh | HCMV antiviral | Sm TGR block
COc1ccc(C2C=C(c3ccc(Cl)cc3)Nc3nc(NC(C)=O)nn32)cc1 (centres undefined) | nt | nt | nt | -15% | nt | ?
Cc1cc(-c2ccc(N=Nc3c(S(=O)(=O)O)cc4cc(S(=O)(=O)O)cc(N)c4c3O)c(C)c2)ccc1N=Nc1c(S(=O)(=O)O)cc2cc(S(=O)(=O)O)cc(N)c2c1O | nt | nt | ? | nt | nt | -9%
C[C@@H](NC(=O)[C@@H]1Cc2ccccc2CN1C(=O)OC(C)(C)C)C(=O)NC1CCCCC1 | 29% | -14% | -17% | nt | 19 | 4%
Cn1nc(C(F)(F)F)c(-c2cccc(C(F)(F)F)c2)c1NC(=O)c1cccnc1 | -22% | -13% | 3% | 1% | -78* | 1%
CC(=O)N1CCN(C(=S)Nc2ccc(SC(F)F)cc2)CC1 | 81% | -5% | 0% | -5% | -76* | 2%
COc1ccc(OCC2CCNCC2)cc1 | -20% | -3% | -6% | -7% | 29 | 35µM*
O=C(Nc1nccs1)c1ccc(S(=O)(=O)NCC2CCCCC2)cc1 | 18% | -8% | 3% | 2% | -83* | 4%
O=C1N(Cc2cccc(Cl)c2)C[C@@H]2C[C@@H](c3ccco3)N3CCC[C@@]123 | 5% | 2% | -5% | 0% | ? | 40µM*
CC1CCCCC1NC(=S)Nc1ccc(SC(F)F)cc1 (centres undefined) | -9% | -14% | -5% | 0% | -100* | -3%
COC(=O)[C@@H]1C[C@@H]2CC[C@@H](O)C[C@@H]2N1Cc1ccccc1OS(=O)(=O)c1ccc(C)cc1 | -23% | 1% | 1% | -6% | -24 | 28µM*
O=C(O)c1cccc(N/N=C/c2cccc3ccccc23)c1 | 4µM* | 2% | -9% | 3% | 134 | 0%
Cc1cccc(Nc2nc(N)c([N+](=O)[O-])c(NCc3ccccc3)n2)c1 | -26% | 19% | 2% | -13% | -94* | 3%
Cc1cc(NC(=O)OC(C)(C)C)c(-n2nnnc2C(C(=O)c2ccc3c(c2)OCO3)N2CCCCC2)cc1C (centres undefined) | nt | nt | nt | nt | -8 | nt
Cc1cccc(S(=O)(=O)N[C@H]2CC[C@@]34CCCN3C(=O)CCC[C@H]4[C@H]2C)c1 | nt | nt | nt | nt | -6 | nt
COc1ccc(NC(=O)CSc2ncccc2C(=O)O)cc1OC | 4% | nt | -13% | nt | 20 | 0%
COc1ccc(/C(C)=N/OCC(=O)N=Nc2c(O)[nH]c3ccc(Br)cc23)cc1 | 40µM* | -3% | -2% | 1% | -19 | 7%
CC(=O)C1=C(O)C(=O)N(CCN2CCOCC2)C1c1ccccc1 (centres undefined) | nt | -6% | 2% | -14% | 21 | 32µM*
CCc1c(C)nc2nncn2c1NCc1ccc(Cl)cc1 | ? | nt | 8% | nt | -69* | 4%

From PubChem BioAssay
